Results on 89 compounds are retold here after PubChem BioAssay AID624483 (NMMLSC, 2012).

Hit rate of the full screen: of about 360,000 compounds, about 11,000 (3.1%) were called active. Not shown: some 2% with an inconclusive outcome. Many of the other results were omitted from the sample, so actives are more common in it than they were. Values without a mark were called inactive. No stated cut-off is given here; in the data, active means fluorescence intensity above about 16000; inconclusive means no clear call, values can overlap the other calls; inactive means below that.

A short description of this assay: counter-screen for toxin protease inhibitors: compound fluorescence, primary screen, artefact control for toxin protease inhibitor project, biochemical, multiplex microsphere, HTS (AID 624483). Particulars: compound autofluorescence counterscreen, microsphere flow cytometry; active compounds read high.
On to `COc1ncnc2c1N=C1CC(C)(C)CC(N)=C1S2`, for which the fluorescence intensity was 10000. With `O=S(=O)(NCCc1ccccc1)c1ccccc1` the figure was 3470.

On to `O=C(OCC#CCSc1nnc(-c2ccncc2)o1)c1sc2ccccc2c1Cl`, for which the fluorescence intensity was 2840. On to `O=C(CSCc1ccccc1)Nc1ccccc1`, for which the fluorescence intensity was 3440. With `Cc1oc2c(c1C(=O)N1CCOCC1)C(=O)c1ccccc1C2=O` the figure was 5580; with `CC(=O)c1cc(NC(=O)c2ccccc2)c(=O)oc1/C=C/N(C)C`, 24500 (active). `CC(C)CC1C(=O)N(Cc2cn(Cc3ccco3)nn2)CCS(=O)(=O)N1Cc1ccc(-c2ccc(Cl)c(Cl)c2)cc1` (centres undefined): the fluorescence intensity is 3840. With `CCOc1ccc(CCN2C(=S)N([C@@H](CC(C)C)CN3CCC[C@@H]3CN3C(=S)NC[C@@H]3Cc3ccc(O)cc3)C[C@@H]2Cc2ccc(O)cc2)cc1` the figure was 6230; with `O=C(Nc1nc(-c2ccc3c(c2)OCO3)cs1)c1ccncc1`, 23200 (active); with `COc1ccc(CCC(C)N2CCc3ccccc3C2)cc1` (centres undefined), 3950. With `COc1ccccc1-c1cc(NC(C)=O)c2ncc(-c3ccc(F)cc3)n2c1` the figure was 3190.

As for `COc1cc(F)ccc1-c1cc(C(=O)NCC2CCCCC2)[nH]n1`, the fluorescence intensity was 3000. Then `Cc1oc(-c2ccccc2F)nc1CS(=O)(=O)CC(=O)NCCCN(C)C1CCCCC1`, with 17000 (active). `CCOC(=O)[C@H]1[C@H]2COc3ccc(Cl)cc3[C@@H]2N2C(=O)c3cc(C)ccc3NC(=O)[C@@]12C`: the fluorescence intensity is 3320. With `NC(Cc1ccc(F)cc1)c1csc(Nc2nncc3ccccc23)n1` (centres undefined) the figure was 3900. For the compound `COc1cc(OC)cc(C2=Cc3ccccc3C(CC(=O)c3ccco3)N2c2ccc(-c3cnc(OC)nc3)cc2)c1` (centres undefined), the fluorescence intensity is 5230. With `Cc1ccc(-c2noc(CN3CCN(Cc4ccccc4)CC3)n2)cc1` the figure was 23500 (active); with `COCCNC(=O)C(c1ccc(C)cc1)N(C(=O)CCC(=O)Nc1ccccn1)c1cccc(C)c1` (centres undefined), 4510; with `Fc1ccc(-c2ccc(-c3nn4c(-c5ccco5)nnc4s3)o2)cc1`, 3990. With `C=CCn1c(SCc2ccc(Cl)c(Cl)c2)nnc1C(CO)NC(=O)c1ccc(OC)cc1` (centres undefined) the figure was 2760. With `CC(=O)OCC(C)n1c(=O)c2ccccc2n1C(C)=O` (centres undefined) the figure was 6200. Consider `Cc1ccc(F)cc1NC(=O)c1cccc(N(C)C)c1`, for which the fluorescence intensity is 23300 (active).

For `COC(=O)[C@]1(Cc2ccccc2)N[C@H](CN(C)S(=O)(=O)c2ccc(F)cc2)[C@@H]2C(=O)N(Cc3ccccc3)C(=O)[C@@H]21`, the fluorescence intensity is 2850. With `Nn1c(SCC(=O)Nc2nccs2)nnc1-c1ccco1` the figure was 6070.

In the case of `CCOC(=O)c1nnn(-c2nonc2-n2cccc2)c1CN1CCOCC1`, the fluorescence intensity was 10800.

For `COc1ncnc2sc3c(c12)CCCC3`, the fluorescence intensity is 23600 (active).

`O=C(CN1CCN(c2ccc(F)cc2)CC1)Nc1cccc(C(F)(F)F)c1`: the fluorescence intensity was 2100. With `COc1cc(NC(=O)c2ccc(CNc3c(N4CCCC4)c(=O)c3=O)cc2)cc(OC)c1OC` the figure was 4980; with `CCn1c(SCC(=O)Nc2ccc(Br)cc2)nc2sc3c(c2c1=O)CCN(C)C3`, 5890; with `CCCCNc1nc2c(c(=O)[nH]c(=O)n2C)n1CCOc1ccccc1`, 20600 (active). On to `CSc1ncccc1C(=O)Nc1cccc(S(=O)(=O)N2CCOCC2)c1`, for which the fluorescence intensity was 4320.

For `Cc1nc(C(F)(F)F)ccc1C(=O)N1CCC1(C)C(=O)NS(=O)(=O)c1ccccc1Cl` (centres undefined), the fluorescence intensity is 2880. Take `CCOC(=O)[C@]12CCC=C1N(Cc1ccco1)C(=O)[C@H](CC(=O)N1CCSCC1)C2`: the fluorescence intensity is 4160. `O=C1CCc2cc(S(=O)(=O)N3CCC(C(=O)NCc4ccccc4Cl)CC3)ccc2N1`: the fluorescence intensity is 5010. In the case of `CC(C)(C)NC(=O)COc1ccc(CNc2ccc3[nH]c(=O)[nH]c3c2)cc1`, the fluorescence intensity is 22600 (active).

On to `COCCOC(=O)C1=C(C)NC(=O)CC1c1cc2c(cc1Br)OCO2` (centres undefined), for which the fluorescence intensity is 22200 (active). On to `COC(C[C@@H](O)[C@H](C)[C@H](O)COCc1ccccc1)OC`, for which the fluorescence intensity was 4260. With `Cc1cc(C(=O)COc2ccc(Br)cc2F)c(C)n1C1CC1`, the fluorescence intensity is 4210.

Turning to `CC(C)NC(=O)C1(C)CCCCN1Cc1cccc(C(F)(F)F)c1` (centres undefined), the fluorescence intensity is 3020. Turning to `O=c1oc2ccccc2c(CNc2ccccc2)c1[N+](=O)[O-]`, the fluorescence intensity was 3710. Then `CCCNC(=O)c1cc2c(c(-c3cccc(-c4ccc(C#N)cc4)c3)n1)[C@@H](CCO)N(C(=O)CC)C2`, with 4490. Then `O=C(c1cccc(S(=O)(=O)N2CCOCC2)c1)N1CCOCC1`, with 25300 (active); and `O=C(CCC(=O)Nc1ccccc1)N/N=C/c1ccccc1F`, with 2560; and `N#Cc1ccccc1S(=O)(=O)N1CCN(Cc2c(O)ccc3ccccc23)CC1`, with 2850. With `Cc1ccc(Nc2c(F)c(F)c(F)c(F)c2C(=O)O)c(C)c1` the figure was 3820; with `CCOC(=O)c1ccc(COC(=O)CCc2nc(-c3ccccc3)c(-c3ccccc3)o2)cc1`, 16400 (active).

With `CC(C)(C)C1CCC(=O)N2CCC[C@]2(c2ccccc2)C1` (some centres undefined), the fluorescence intensity is 5900. For the compound `COc1ccc(NC(=O)C2(C)Cc3c(-c4cccc(NC(C)=O)c4)ccnc3O2)cc1OC` (centres undefined), the fluorescence intensity was 3020. Then `Cc1cc(NC(=O)CSc2ncc(C(F)(F)F)cc2Cl)no1`, with 3110. With `CCOC(=O)N1CCC(Nc2c(NCCN3CCN(c4cccc(Cl)c4)CC3)c(=O)c2=O)CC1` the figure was 4590; with `O=C(NCc1cccnc1)c1cccnc1Sc1ccc(Cl)cc1`, 16900 (active); with `CC1(C(=O)Nc2cccc(Oc3ccccc3)c2)CCN1Cc1ccccc1Cl` (centres undefined), 2960.

With `CCOC(=O)N1CCN(C(=O)Cc2ccc(-n3c(=S)[nH]c4ccccc4c3=O)cc2)CC1`, the fluorescence intensity was 10600. With `O=C1c2ccccc2C(O)N1Cc1ccccc1` (centres undefined) the figure was 11200. Then `CC(C)(O)C#Cc1ncc(C(F)(F)F)cc1Cl`, with 4380; and `COC(=O)Nc1ccc(S(=O)(=O)N2CCN(CCN3C(=O)C4C5C=CC(C5)C4C3=O)CC2)cc1` (centres undefined), with 21300 (active); and `CN(C)C(=O)c1cccc(-c2cnc3c(NC=O)cc(-c4ccc(C(=O)N5CCOCC5)cc4)cn23)c1`, with 3080. With `CC(=O)Nc1ccc(S(=O)(=O)N2CCC(NC(=O)c3ccccc3)CC2)cc1` the figure was 3580. As to `Cc1onc(-c2c(F)cccc2Cl)c1C(=O)OCC(=O)N1C(C)CCCC1C` (centres undefined), the fluorescence intensity was 3180. Then `CN1OC[C@@H]2CN(C(=O)C(C)(C)C)[C@H](c3ccc(-n4ccnc4)cc3)C[C@@H]21`, with 4320; and `COc1ccc(NC(=O)CN(C)S(=O)(=O)c2ccccc2)cc1OC`, with 16600 (active). With `CCCCOc1ccc(Cl)cc1CSc1nncn1N` the figure was 20700 (active). Then `CCc1nc2ccc(C(=O)N3CCC(O)(Cc4ccccc4)CC3)cn2c1N(C)C(=O)Cc1ccccc1`, with 3520.

For `Cc1ccc(NCc2n[nH]c(=S)n2-c2ccccc2)cc1Cl`, the fluorescence intensity was 4580. Then `CC(=O)c1ccc(NC(=O)Cn2c(=O)oc3ccccc32)cc1`, with 3040. For the compound `Cc1nn(Cc2ccccc2)c(C)c1C(=O)NCCCN1CCCC1=O`, the fluorescence intensity is 3680.

Consider `Cc1ccc(S(=O)(=O)NCCNC(C)c2ccc(Br)cc2)cc1` (centres undefined), for which the fluorescence intensity was 3800. Then `CCCCCn1nnnc1-c1nc2cc3ccccc3cc2[nH]c1=O`, with 5190. On to `COc1ccc(NC(=O)C2Cc3c(-c4ccc(Cl)cc4)ccnc3O2)cc1` (centres undefined), for which the fluorescence intensity was 3760. As for `COc1cccc(-n2c(=S)sc3c(=O)n(-c4ccccc4C)c(SCC(=O)O)nc32)c1`, the fluorescence intensity was 3210. With `Cc1ccc(CNC(=O)c2ccccc2CCc2ccccc2)cc1` the figure was 13000. With `CC(Oc1ccc(Cl)cc1)C(=O)Nc1ncccn1` (centres undefined) the figure was 6780.

As to `CCOC(=O)C1=C(c2ccccc2)NC(=O)NC1c1cc(OC)c(OC)cc1OC` (centres undefined), the fluorescence intensity is 2970. `CCNC(=O)C1CCCN(C(=O)c2ccc(OC)cc2OC)CC1` (centres undefined): the fluorescence intensity was 2850. For the compound `Cc1sc(NC(=O)c2ccc3ncsc3c2)c(C(N)=O)c1C`, the fluorescence intensity was 5240. Regarding `O=C(c1ccc(Cl)c([N+](=O)[O-])c1)N1CCN(c2ccccc2)CC1`, the fluorescence intensity was 4410. Then `COc1ccc(NC(=O)COC(=O)C2COc3ccccc3O2)cc1` (centres undefined), with 3930; and `CCOC(=O)C1CCN(S(=O)(=O)c2cc(F)ccc2OC)CC1`, with 4720; and `Cc1cc(S(=O)(=O)NCC(C)C)ccc1OCC(=O)NC1CC1`, with 5980. `CC(=NC1CCN(Cc2ccccc2)CC1)c1c(O)[nH]c(=O)[nH]c1=O`: the fluorescence intensity was 22800 (active). With `CC1CCCCC1NC(=O)CSc1nnc(-c2ccncc2)n1CCCN(C)C` (centres undefined) the figure was 4240; with `COc1ccc(OC)c(C(=O)c2ccc(C(=O)N3CCN(Cc4csc(C)n4)CC3)cc2)c1`, 4240; with `CCOc1ccc(N(CC(=O)Nc2cccc(OC)c2)S(C)(=O)=O)cc1`, 4460. Consider `N=c1c2c3c(sc2nc2n1CCCCC2)CCCC3`, for which the fluorescence intensity is 2860.

Consider `Cc1ccc(S(=O)(=O)N2CCN(c3ccccc3)CC2)cc1C`, for which the fluorescence intensity was 4010. Then `Cc1ccc(C(=O)c2c(NC(=O)c3ccccc3)sc(C)c2C)cc1`, with 24600 (active). With `COCCOCCn1cnc2ccccc21` the figure was 9770; with `Cc1ccccc1CN1C(=O)c2ccccc2Sc2ccc(C(=O)NCCCN3CCOCC3)cc21`, 4180.

Take `Cc1cc(/C=N/NC(N)=O)c(C)n1C1CCCCC1`: the fluorescence intensity is 5160.
